# Experiment: GAPDH versus PEG-3 reporter suppression – cell-based, luminescence, counter-screen for PEG-3 promoter inhibitor project, SAR follow-up (AID 651551)
# Conditions: HeLa PEG-Prom / GAPDH luciferase reporter, 6 or 24 h, run 2, 6 h; at 99 µM (top of the series)
row,Structure (SMILES),inhibition % (higher = more inhibition)
1,Cc1cc(NC(=O)c2ccccc2)n(-c2nc3ccccc3[nH]2)n1,15.3%
2,CCCn1nc(C(=O)Nc2nc(-c3ccncc3)cs2)c2ccccc2c1=O,56.1%
3,COc1ccc(-n2nc(C(=O)NCC(=O)Nc3ccc(OC)c(OC)c3)c3ccccc3c2=O)cc1,55.7%
4,COc1ccc(-n2nc(C(=O)NCC(=O)Nc3cccc(OC)c3)c3ccccc3c2=O)cc1,28.5%
5,CCn1cc(C(=O)NCc2ccco2)c(=O)c2cc(S(=O)(=O)N3CCCC3)ccc21,42.1%
6,O=C(Nc1nc2ccccc2s1)c1nn(-c2ccccc2)c(=O)c2ccccc12,6.36%
